Assay: blockers of RIG-like receptor reporter activation – cell-based, Sendai virus stimulus, luciferase, 10K MLSCN set, TLR/RLR signaling modifier project, primary screen (AID 602276);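 note: firefly luciferase from ISG56 promoter only with Renilla not read in this screen; 0% = Sendai virus plus DMSO and 100% = medium plus DMSO without virus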
Conditions: HEK293 RL24 IRF3 luciferase reporter, at 10 µM, hits give high values;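 active = inhibition at or above 50% at 10 µM; inactive = inhibition below 50%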

inhibition, inactive:
N#CCCN1CCN(S(=O)(=O)c2ccc(S(=O)(=O)NC3CCCCC3)cc2)CC1 14.1%
CCCN(CCC)C(=O)c1c(C)[nH]c(C(=O)OCC)c1C -15.1%
c1ccc2c(c1)CC(N1CCCCC1)c1ccccc1N2 (configuration not stated) 10.1%
CCOC(=O)N1CCN(C(=O)CSc2nnc(Cc3ccccc3)o2)CC1 2.23%
COc1ccc(CCNS(=O)(=O)c2ccc3oc(C(=O)O)c(C)c3c2)cc1OC 12.5%
Cc1cc(NC(=O)CSc2nc3c(c(=O)n2Cc2ccccc2)SC(C)C3)no1 (configuration not stated) -14.3%
c1ccc(OCc2nc(-c3ccccc3)no2)cc1 -80.4%
CC1CCN(C(=O)CCNS(=O)(=O)c2ccccc2)CC1 -23.4%
COc1ccccc1Oc1coc2c(CN3CCN(C)CC3)c(O)ccc2c1=O 11.8%
CCS(=O)(=O)N1CCCC(C(=O)NCc2ccccc2Cl)C1 (configuration not stated) 3.16%
Cc1ccc(NC(=O)c2ccco2)c(NC(=O)c2cccs2)c1 14.6%
Cc1cccc(-n2nc3c(c2NC(=O)CCC2CCCCC2)CS(=O)C3)c1C (configuration not stated) 10.6%
Cc1nc(N)c(C#N)c(-c2cccnc2)c1C 4.72%
COc1ccc(N2CCN(C(=O)C(C)(C)Oc3ccc(Cl)cc3)CC2)cc1 2.83%
CN1C(=O)CCC1(O)c1ccccc1 (configuration not stated) 11.4%
Cc1cc(=O)n(C)c(=O)n1CCCCCN1CCCC1 19.1%
COc1ccc(N2CCN(Cc3nc4c(c(=O)[nH]c(=O)n4C)n3CC(C)=O)CC2)cc1 4.33%

From PubChem BioAssay
